Measured values taken from PubChem BioAssay AID652020 (National Center for Advancing Translational Sciences (NCATS), 2013).
This is one part of the list. Inconclusive results are not listed. Calls of active or inactive are those of the source. The call rests on the fitted dose curve; in most records, active means well fitted curve in the direction sought with a large enough effect; inconclusive means small, poorly fitted or top-dose-only effect, or another doubt; inactive means no such curve, though single readings can be large or run the other way.

Biological target: Glutathione reductase, mitochondrial (Homo sapiens) (UniProt P00390)
Test: qHTS Assay for Inhibitors of Mammalian Selenoprotein Thioredoxin Reductase 1 (TrxR1): Counterassay in Glutathione Reductase (GR)
Conditions: purified GR, DTNB reduction absorbance 405 nm kinetic; series mostly up to 57.1 µM
From the text: The selenoprotein thioredoxin reductase (TrxR; EC 1.8.1.9) is a FAD containing homodimeric pyridine nucleotide-disulfide oxidoreductase with many cellular roles. Together with NADPH and its prime substrate thioredoxin (Trx), the enzyme forms the core of the Trx system. The mammalian Trx system exerts a wide spectrum of functions including redox regulation, antioxidant defense, regulation of transcription factors as well as support of cell growth and replication. Many of these functions involve the reduction of Trx, which may subsequently reduce a number of different substrates including ribonucleotide reductase, peroxiredoxins or NFkB. Mammalian TrxR itself also has a broad substrate specificity, reducing both protein and non-protein substrates, including low molecular weight compounds such as dehydroascorbate, lipoic acid, ubiquinone, and juglone. […]
Three microliters of reagents (100 microM NADPH and 60 nM hGR or 100 microM NADPH as no-enzyme control) was dispensed into 1,536-well black clear-bottomed plates (Buffer: 0.1 M potassium phosphate, pH 7.4/10 mM EDTA, 0.01 % Tween-20). […] The plate was transferred to a ViewLux high-throughput CCD imager (Perkin-Elmer, Wellesley, MA) where kinetic measurements (one read per 5 min for 6 reads, total time 25 min) of the TNB absorbance was acquired using a 405 excitation filter.

Glutathione reductase, mitochondrial (Homo sapiens), sequence (P00390 whole entry, looked up): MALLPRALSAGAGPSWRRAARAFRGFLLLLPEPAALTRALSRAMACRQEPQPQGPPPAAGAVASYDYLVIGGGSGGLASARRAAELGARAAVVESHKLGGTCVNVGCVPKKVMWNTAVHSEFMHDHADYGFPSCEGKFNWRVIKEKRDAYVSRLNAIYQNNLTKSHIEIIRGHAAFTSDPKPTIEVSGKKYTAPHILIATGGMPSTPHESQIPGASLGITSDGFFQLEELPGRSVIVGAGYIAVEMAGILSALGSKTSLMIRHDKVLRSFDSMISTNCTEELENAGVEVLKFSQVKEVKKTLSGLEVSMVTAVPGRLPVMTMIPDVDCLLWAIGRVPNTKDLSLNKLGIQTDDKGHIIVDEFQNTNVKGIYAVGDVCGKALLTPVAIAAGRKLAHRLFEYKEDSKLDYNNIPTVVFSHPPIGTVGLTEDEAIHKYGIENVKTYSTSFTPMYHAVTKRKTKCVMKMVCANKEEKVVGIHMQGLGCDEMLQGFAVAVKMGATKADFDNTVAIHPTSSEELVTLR

COc1ccc(-c2nc(CS(=O)CC(=O)N3CCC4(CC3)OCCO4)c(C)o2)cc1 (stereo unspecified)
outcome: inactive
